This is an account of results in PubChem BioAssay (NCI).

About 83,000 compounds went through this panel and 20% of them were active in at least one assay; those are over-represented in the sample as a whole.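 Negative percent growth values reflect cell death: -40 means 40% of the cells present at the start died, and -100 means all died.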 Unmarked numbers belong to inactive results. Calls of active or inactive are those of the source.

The test system of the assay is IGROV1 ovarian. Description: NCI-60 one-dose screen, 48 h (100 = growth as untreated, 0 = no growth, -100 = all killed). To be noted: 10 µM unless noted. As to the method: Growth inhibition of the IGROV1 human tumor cell line is measured as a screen for anti-cancer activity. Cells are grown in 96 well plates and exposed to the test compound for 48 hours. Compounds are tested at a single concentration, which is 10^-5 M for most compounds. The reported endpoint is percent growth (GI% or GIPRCNT), where numbers from 0 - 100% represent growth inhibition, and numbers from -100% - 0 represent cell death. For example, a value of 40 represents 60% growth inhibition. A value of 0 means no net growth occurred over the course of the experiment. A value of -40 indicates 40% of cells at the beginning of the experiment died by the end of the experiment. A value of -100 means all cells are dead at the end of the experiment.
NCI-60 Human Tumor Cell Lines Screen was performed using the standard one-dose NCI protocol, which is described in more detail at https://dtp.cancer.gov/discovery_development/nci-60/default.htm.
Compounds with GIPRCNT values below 10 were considered active. Activity score was based on GIPRCNT using the following formula: […]
Score is 0 for GIPRCNT values of 100 or above, 50 for GIPRCNT values of 0, and 100 for GIPRCNT values of -100.
For `CC(=O)c1cccc(Nc2ncnc3ccc(NC(=O)c4ccco4)cc23)c1`, the growth is 86.1%.
Under `CC(=O)c1cc(C(=O)c2ccc3c(c2)Sc2ccccc2N3)c2c(C)cccn12` stands 34.1%.
Turning to `CC(C)COC(=O)NC(C)(C)C`, the growth is 107%.
In the case of `COc1c(B(O)O)cccc1-c1nc2ccc3[nH]ncc3c2c2c1CCCC2`, the growth is 13.8%.
Consider `Cn1c(=O)c2[nH]c(Cc3ccc4c(c3)OCO4)nc2n(C)c1=O`, for which the growth was 106%.
`N#Cc1ccc(NC(=O)Nc2nc3ccc(OC(F)(F)F)cc3s2)cc1`: the growth is 13.2%.
To `COc1ccc(-c2nn(-c3cccc(Cl)c3)cc2/C=C2\C(=N)N(c3ccccc3)N=C2N)cc1` belongs 27.9%; to `O=C(NC1CC1)c1ccc(-c2nc3ccc4[nH]ncc4c3c3c2CCCC3)cc1`, 22.7%.
`COc1cc(NCCCCC(C)N)c2nccc(C)c2c1` (stereo not given): the growth is 71.3%.
Turning to `COc1ccc(C2C3=C(COC3=O)N(CCO)c3cc(OC)c(OC)cc32)cc1` (stereo not given), the growth was 119%.
To `C[C@@H](C[C@H](CC1CC1)c1ccccc1)c1ccc2ccccc2c1` belongs 101%; to `N=C(N)c1ccc(-c2ccc(-c3cc(Cl)cc(Cl)c3)o2)nc1`, -41.3% (active); to `Fc1cc(-c2nnc3sc(-c4ccc(Cl)cc4)nn23)c(Cl)cc1Cl`, 100%.
Regarding `COc1cccc2nc(Nc3cccc(NC(=O)c4ccc(N5CCN(C)CC5)c(C(F)(F)F)c4)c3)ccc12`, the growth was 28.6%.
With `O=C(Nc1ccc(Oc2ccc(Nc3nc4ccccc4s3)cc2)cc1)Nc1ccc(Cl)c(C(F)(F)F)c1`, the growth was 17%.
As to `CCCCCCCCCCCCCCCCS(=O)(=O)Nc1cc(C(=O)NN)cc(C(=O)NN)c1`, the growth was 66.3%.
Turning to `NC(N)=N/N=C/c1ccccc1`, the growth was 108%.
Under `CNCc1cccc2c1OCCOCCOCCC(C)S(=O)(=O)c1ccc(cc1)-c1cnc(N)c(n1)C(=O)N2` (stereo not given) stands 28.2%; under `Cc1ccc(C2CC(c3cccs3)=NN2c2ccc(S(N)(=O)=O)cc2)s1` (stereo not given), 98.8%.
To `CC(=O)c1ccc(-n2c(-c3cc(-c4ccsc4)n[nH]3)n[nH]c2=S)cc1` belongs 107%; to `CC(C)N1CCN(c2ccncc2S(=O)(=O)N2CCN(C)CC2)CC1`, 119%.
Under `CNCc1ccccc1CN(CC(=O)Nc1ccc2c(c1)CC1(C2)C(=O)Nc2ncccc21)C(=O)C(C)(C)C` (stereo not given) stands 92.4%.
For `Clc1cn2cc(-c3ccc(Cl)c(Cl)c3Cl)nc2s1`, the growth is 55.7%.
As to `Cc1cc(O)c(C2=NN(c3ccc(S(N)(=O)=O)cc3)C(c3ccc(Cl)cc3)C2)c(C)c1Cl` (stereo not given), the growth was 20.6%.
As to `Clc1cc(Br)ccc1-c1ccc(CNCC2CCNCC2)o1`, the growth is 53.8%.
Under `C/C(CC(=O)NNc1ccc([N+](=O)[O-])cc1)=N\Nc1ccc([N+](=O)[O-])cc1` stands 78.3%.
Under `O=C(/C=C/c1cccc([N+](=O)[O-])c1)c1ccc(Nc2nc(N3CCCCC3)nc(N3CCCCC3)n2)cc1` stands 88.1%; under `[O-]/[N+](=C\c1ccccc1)CC1(O)CCCCC1`, 125%.
In the case of `CC(COC(=O)c1ccccc1)N1CC2CCC(C1)O2` (stereo not given), the growth was 113%.
Under `COc1ccc(C2=CC(c3ccc(OC)cc3Br)N3C=CSC3=N2)cc1` (stereo not given) stands 37.8%; under `Cc1ccc(CSCc2ccc(C(=O)NC3CC3)o2)cc1`, 89.2%.
To `CCN(CC)CCNc1c(C)cc(CO)c(Cl)c1C` belongs 64.8%; to `C=C(C)[C@@H]1CC[C@]2(C)[C@H](CC=C3[C@@H]4C[C@](C)(C(=O)N5CCN(C)CC5)CC[C@]4(C)CC[C@]32C)[C@@]1(C)CCC#N`, 76.4%; to `CCN(CC)c1ccc(C(=N)c2ccc(N(C)C)cc2)cc1`, 4.79% (active).
To `O=Cc1ccc2nc(C(Cl)(Cl)Cl)ccc2c1` belongs 93.1%.
As to `O=C1C(Cl)=C(N/N=c2/[nH][nH]/c(=N/NC3=C(Cl)C(=O)c4ccccc4C3=O)c3ccccc23)C(=O)c2ccccc21`, the growth was 59.6%.
To `CCCCCCCCCCCCCCCCOc1ccc(S(=O)(=O)N(C)C)cc1[N+](=O)[O-]` belongs 98.5%; to `COc1ccc(-c2n[nH]nc2-c2cc(OC)c3c(c2)OCO3)cc1`, -17.4% (active).
With `Nc1nc(N)c2cc(Sc3ccc(Cl)cc3)ccc2n1`, the growth is 22.9%.
As to `CCSc1ccc([C@@H]2[C@@H](O)C(=O)N2c2cc(OC)c(OC)c(OC)c2)cc1`, the growth was 32.5%.
